# According to PubChem BioAssay AID1159580 (chemical genetic matrix, 2015):
# Where “and” joins values, the source holds several entries; their conditions need not be identical. Equal entries are not always repeated. Hit rate of the full screen: of about 5,500 compounds, about 2,000 (36%) were called active. Roughly 18% stayed inconclusive and do not appear here. The list shows a part of the results. A number with no mark means an inactive call. Cut-off read from the data, not from the text of the source: active = normalized growth mostly below about 0.91 (no sharp cut-off); inconclusive = no clear call, values can overlap the other calls; inactive = mostly above about 0.92.
# Assay: chemical genetic growth profiling, strain panel (AID 1159580);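 note: tested at 20 µM; growth read once vehicle control cultures reached saturation at 30 °C; 1 = growth at the plate median or of vehicle wells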
# Conditions: S. cerevisiae deletion strains, growth OD
structure (smiles),measurement,setting,value
CN1C[C@H](C(=O)N[C@]2(C)O[C@@]3(O)[C@@H]4CCCN4C(=O)[C@H](Cc4ccccc4)N3C2=O)C[C@@H]2c3cccc4[nH]cc(c34)C[C@H]21,normalized growth,"locus YAL013W, strain DEP1, stronger effect = lower value",0.96
same,normalized growth,"locus YAL021C, strain ccr4, stronger effect = lower value",0.95
same,normalized growth,"locus YAL026C, strain drs2, stronger effect = lower value",1.01
same,normalized growth,"locus YAL030W, strain snc1, stronger effect = lower value",0.984
same,normalized growth,"locus YBL061C, strain skt5, stronger effect = lower value",0.996
same,normalized growth,"locus YBR009C, strain hhf1, stronger effect = lower value",1.07
same,normalized growth,"locus YBR021W, strain FUR4, stronger effect = lower value",0.929
same,normalized growth,"locus YBR023C, strain chs3, stronger effect = lower value",1
same,normalized growth,"locus YBR171W, strain sec66, stronger effect = lower value",0.973
same,normalized growth,"locus YBR229C, strain ROT2, stronger effect = lower value",0.983
same,normalized growth,"locus YBR231C, strain swc5, stronger effect = lower value",0.987
same,normalized growth,"locus YBR279W, strain paf1, stronger effect = lower value",0.997
same,normalized growth,"locus YCL011C, strain gbp2, stronger effect = lower value",0.966
same,normalized growth,"locus YCL016C, strain dcc1, stronger effect = lower value",0.998
same,normalized growth,"locus YCL029C, strain bik1, stronger effect = lower value",0.973
same,normalized growth,"locus YCL061C, strain MRC1, stronger effect = lower value",0.998
same,normalized growth,"locus YCL069W, strain vba3, stronger effect = lower value",0.992
same,normalized growth,"locus YCR088W, strain abp1, stronger effect = lower value",0.994
same,normalized growth,"locus YDL005C, strain med2, stronger effect = lower value",0.997
same,normalized growth,"locus YDL035C, strain GPR1, stronger effect = lower value",1.01
same,normalized growth,"locus YDL040C, strain nat1, stronger effect = lower value",1
same,normalized growth,"locus YDL074C, strain BRE1, stronger effect = lower value",0.896
same,normalized growth,"locus YDL101C, strain DUN1, stronger effect = lower value",0.957
same,normalized growth,"locus YDL134C, strain PPH21, stronger effect = lower value",0.992
same,normalized growth,"locus YDL185W, strain tfp1, stronger effect = lower value",0.998
same,normalized growth,"locus YDL192W, strain arf1, stronger effect = lower value",0.988
same,normalized growth,"locus YDR001C, strain nth1, stronger effect = lower value",0.981
same,normalized growth,"locus YDR069C, strain doa4, stronger effect = lower value",0.987
same,normalized growth,"locus YDR101C, strain arx1, stronger effect = lower value",0.996
same,normalized growth,"locus YDR137W, strain rgp1, stronger effect = lower value",1.02
same,normalized growth,"locus YDR150W, strain NUM1, stronger effect = lower value",1
same,normalized growth,"locus YDR159W, strain sac3, stronger effect = lower value",1
same,normalized growth,"locus YDR162C, strain NBP2, stronger effect = lower value",0.987
same,normalized growth,"locus YDR195W, strain ref2",0.99
same,normalized growth,"locus YDR297W, strain sur2, stronger effect = lower value",0.981
same,normalized growth,"locus YDR318W, strain mcm21, stronger effect = lower value",0.97
same,normalized growth,"locus YDR334W, strain swr1, stronger effect = lower value",0.944
same,normalized growth,"locus YDR335W, strain msn5, stronger effect = lower value",0.992
same,normalized growth,"locus YDR388W, stronger effect = lower value",0.981
same,normalized growth,"locus YDR392W, strain spt3, stronger effect = lower value",0.871
same,normalized growth,"locus YDR502C, strain sam2, stronger effect = lower value",0.968
same,normalized growth,"locus YEL003W, strain gim4, stronger effect = lower value",0.99
same,normalized growth,"locus YEL037C, strain rad23, stronger effect = lower value",0.987
same,normalized growth,"locus YEL061C, strain CIN8 (second series), stronger effect = lower value",0.994
same,normalized growth,"locus YEL061C, strain CIN8, stronger effect = lower value",0.996
same,normalized growth,"locus YER015W, strain faa2, stronger effect = lower value",0.971
same,normalized growth,"locus YER016W, strain bim1, stronger effect = lower value",0.988
same,normalized growth,"locus YER110C, stronger effect = lower value",0.977
same,normalized growth,"locus YER111C, strain swi4, stronger effect = lower value",1.01
same,normalized growth,"locus YER155C, strain BEM2 (second series), stronger effect = lower value",0.964
same,normalized growth,"locus YER155C, strain BEM2, stronger effect = lower value",0.979
same,normalized growth,"locus YER167W, strain BCK2, stronger effect = lower value",0.981
same,normalized growth,"locus YFR010W, strain ubp6, stronger effect = lower value",0.997
same,normalized growth,"locus YGL078C, strain dbp3, stronger effect = lower value",0.982
same,normalized growth,"locus YGL086W, strain mad1, stronger effect = lower value",0.985
same,normalized growth,"locus YGL167C, strain pmr1, stronger effect = lower value",1
same,normalized growth,"locus YGL173C, strain kem1, stronger effect = lower value",0.993
same,normalized growth,"locus YGL227W, strain vid30, stronger effect = lower value",0.996
same,normalized growth,"locus YGL240W, strain doc1, stronger effect = lower value",0.938
same,normalized growth,"locus YGL248W, strain PDE1, stronger effect = lower value",0.945
same,normalized growth,"locus YGL253W, strain hxk2, stronger effect = lower value",0.98
same,normalized growth,"locus YGR078C, strain PAC10, stronger effect = lower value",0.947
same,normalized growth,"locus YGR135W, strain pre9, stronger effect = lower value",0.912
same,normalized growth,"locus YGR252W, strain gcn5, stronger effect = lower value",0.741 (active)
same,normalized growth,"locus YHR013C, strain ard1, stronger effect = lower value",0.971
same,normalized growth,"locus YHR027C, strain rpn1, stronger effect = lower value",0.967
same,normalized growth,"locus YHR030C, strain SLT2, stronger effect = lower value",0.994 and 1.01
same,normalized growth,"locus YHR079C, strain IRE1 (second series), stronger effect = lower value",0.977
same,normalized growth,"locus YHR079C, strain IRE1, stronger effect = lower value",1.01
same,normalized growth,"locus YHR094C, strain hxt1, stronger effect = lower value",0.98
same,normalized growth,"locus YHR129C, strain ARP1, stronger effect = lower value",0.983
same,normalized growth,"locus YHR142W, strain chs7, stronger effect = lower value",1
same,normalized growth,"locus YHR200W, strain rpn10, stronger effect = lower value",0.981
same,normalized growth,"locus YIL066C, strain RNR3, stronger effect = lower value",0.984
same,normalized growth,"locus YIL073C, strain SPO22, stronger effect = lower value",0.98
same,normalized growth,"locus YIL125W, strain kgd1, stronger effect = lower value",0.987
same,normalized growth,"locus YIR030C, strain dcg1, stronger effect = lower value",0.975
same,normalized growth,"locus YJL092W, strain hpr5, stronger effect = lower value",0.985
same,normalized growth,"locus YJL095W, strain BCK1 (second series), stronger effect = lower value",0.98
same,normalized growth,"locus YJL095W, strain BCK1, stronger effect = lower value",0.926 and 1.03
same,normalized growth,"locus YJL115W, strain asf1, stronger effect = lower value",0.983
same,normalized growth,"locus YJL129C, strain trk1, stronger effect = lower value",0.973
same,normalized growth,"locus YJL134W, strain LCB3, stronger effect = lower value",0.984
same,normalized growth,"locus YJL154C, strain vps35, stronger effect = lower value",0.982
same,normalized growth,"locus YJL164C, strain tpk1, stronger effect = lower value",1.02
same,normalized growth,"locus YJL166W, strain qcr8, stronger effect = lower value",0.94
same,normalized growth,"locus YJL168C, strain set2, stronger effect = lower value",0.98
same,normalized growth,"locus YJL187C, strain SWE1 (second series), stronger effect = lower value",0.941
same,normalized growth,"locus YJL187C, strain SWE1, stronger effect = lower value",0.986
same,normalized growth,"locus YJR043C, strain POL32, stronger effect = lower value",0.991
same,normalized growth,"locus YJR066W, strain TOR1, stronger effect = lower value",0.94
